Measured values from the supplement of paper PMC8728848.
Shown is part of a subset that was picked to be rich in the strongest signals.

Assays:
Assay in all cases: glycan array binding signal (z-score within array); higher = stronger binding
Details in all cases: glycan notation: IUPAC condensed, linker removed
[1] = target: GalNAc(b1-3)Gal(a1-4)Gal(b1-4)GlcNAc
Procedure, shortened: (§1)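 Glycan array data were curated from 3228 arrays in the Consortium for Functional Glycomics database and kept only where the protein sequence was available. Glycan names were converted to IUPAC-condensed notation, and columns mapping to the same glycan were averaged. The binding signal is a within-array Z-score, averaged across arrays of the same protein sequence at different concentrations or buffers and across linkers. Negative Z-scores can be read as non-binding.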

GalNAc3S(b1-4)GlcNAc = target: GalNAc3S(b1-4)GlcNAc
Procedure, shortened: as §1

[2] = target: GlcNAc(a1-4)Gal(b1-4)GlcNAc(b1-3)Gal(b1-4)Glc
Procedure, shortened: as §1

[3] = target: GlcNAc(a1-6)Gal(b1-4)GlcNAc
Procedure, shortened: as §1

[4] = target: GlcNAc(b1-2)[GlcNAc(b1-4)]Man(a1-3)[GlcNAc(b1-4)][GlcNAc(b1-2)[GlcNAc(b1-6)]Man(a1-6)]Man(b1-4)GlcNAc(b1-4)GlcNAc
Procedure, shortened: as §1

[5] = target: GlcNAc(b1-3)Gal(b1-4)GlcNAc(b1-2)Man(a1-3)[GlcNAc(b1-3)Gal(b1-4)GlcNAc(b1-2)Man(a1-6)]Man(b1-4)GlcNAc(b1-4)[Fuc(a1-6)]GlcNAc
Procedure, shortened: as §1

[6] = target: GlcNAc(b1-3)Gal(b1-4)GlcNAc(b1-3)Gal(b1-4)GlcNAc(b1-3)GalNAc
Procedure, shortened: as §1

Man(a1-6)Man = target: Man(a1-6)Man
Procedure, shortened: as §1

Man(b1-4)GlcNAc = target: Man(b1-4)GlcNAc
Procedure, shortened: as §1

Neu5Ac(a2-3)Gal = target: Neu5Ac(a2-3)Gal
Procedure, shortened: as §1

[7] = target: Neu5Ac(a2-3)Gal(b1-3)GalNAc(b1-4)[Neu5Ac(a2-3)]Gal(b1-4)Glc
Procedure, shortened: as §1

[8] = target: Neu5Ac(a2-3)Gal(b1-3)GalNAc(b1-4)[Neu5Ac(a2-8)Neu5Ac(a2-3)]Gal(b1-4)Glc
Procedure, shortened: as §1

[9] = target: Neu5Ac(a2-3)Gal(b1-3)GlcNAc(b1-2)Man(a1-3)[Neu5Ac(a2-3)Gal(b1-3)GlcNAc(b1-2)Man(a1-6)]Man(b1-4)GlcNAc(b1-4)GlcNAc
Procedure, shortened: as §1

[10] = target: Neu5Ac(a2-3)Gal(b1-4)GlcNAc(b1-6)[Neu5Ac(a2-3)Gal(b1-3)]GalNAc
Procedure, shortened: as §1

[11] = target: Neu5Ac(a2-3)[Neu5Ac(a2-6)]GalNAc
Procedure, shortened: as §1

[12] = target: Neu5Ac(a2-6)Gal(b1-4)GlcNAc(b1-2)Man
Procedure, shortened: as §1

[13] = target: Neu5Ac(a2-6)Gal(b1-4)GlcNAc(b1-2)Man(a1-6)[Man(a1-3)]Man(b1-4)GlcNAc(b1-4)GlcNAc
Procedure, shortened: as §1

[14] = target: Neu5Ac(a2-6)Gal(b1-4)GlcNAc(b1-3)Gal(b1-4)GlcNAc(b1-2)Man(a1-3)[Neu5Ac(a2-6)Gal(b1-4)GlcNAc(b1-3)Gal(b1-4)GlcNAc(b1-2)Man(a1-6)]GalNAc
Procedure, shortened: as §1

[15] = target: Neu5Ac(a2-6)GlcNAc(b1-4)GlcNAc
Procedure, shortened: as §1

[16] = target: Neu5Ac(a2-6)GlcNAc(b1-4)GlcNAc(b1-4)GlcNAc
Procedure, shortened: as §1

[17] = target: Neu5Ac(a2-8)Neu5Ac(a2-3)Gal(b1-4)GlcNAc
Procedure, shortened: as §1

[18] = target: Neu5Ac(a2-8)Neu5Ac(a2-8)Neu5Ac(a2-8)Neu5Ac(a2-3)[GalNAc(b1-4)]Gal(b1-4)Glc
Procedure, shortened: as §1

[19] = target: Neu5Ac9Ac(a2-3)Gal(b1-4)GlcNAc
Procedure, shortened: as §1

Neu5Gc(a2-6)GalNAc = target: Neu5Gc(a2-6)GalNAc
Procedure, shortened: as §1

[20] = target: Neu5Gc(a2-8)Neu5Gc(a2-3)Gal(b1-4)GlcNAc
Procedure, shortened: as §1

B1: Awp3 (Candida glabrata), B4UN32 (protein)
chain: MISFVTLLAILGLLSISWADQTVRSVAGDQRVTDPVIVGDNSILDYYGGSNYDFSNNFEIGRGTLYIGKESYFSSFQSAPTDVPNSFHLLIKNTNNLQNNGQFIIENIKRHANQCSNSSIQVFPINFQNDGEFEIISGGVEGRCCLPTSVIAPQNFLNNGKFYYKVLTDTGSIYSGSCMQNVDIGASTTTTVNNNLWEFTGSINAQINGAVSGAAQINLDGSNMFVNANTFSGQVVNLINGGSFLQTSDPLSNIVVINGLGTSDTGVTSIAVKGKGKSFTYNPSSGIVKLTTVEGKTYAYQIGCGYNTKKFITNNDSGASYESADNFFVLTYSEPYSPQTCQLENSSIFSSNFISTSTSSSSSSSSASSLPSSMSSSLPSSLSSSLSSSLSSSMSSSMSSLFIIPPPYTTTRSSGSSIIDTEIVSFYSTTDSPGHTITGTTTTTLYGPHTHSSVSTPSSSSESSTTSNSSIESSSLPHTSVSSTPESSITPSSNTISSSPTSDFSSVQSSSIMESSSVVASSSVINSSSIVDSSSSSASSLPSSMSSSLSSSMSSSLPSSMSSSLSSSLSSSLSSSMSSSMSSLFIIPPPYTTTRSSGSSIIDTEIVSFYSTTDSPGHTITGTTTTTLYGPHTHSSVSTPSSSSESSTTSNSSIESSSLPHTSVSSTPESSITPSSNTISSSPTSDFSSVQSSSIMESSSVVASSSVINSSSIVDSSSSSASSLPSSMPSSLPSSMSSSLSSSMSSSLSSSLSSSLSSSMSSSMSSLFIIPPPYTTTRSSGSSIIDTEIVSFYSTTDSPGHTITGTTTTTLYGPHTHSSVSTPSSSSESSTTSNSSIESSSLPHTSVSSTPESSITPSSNTISSSPTSDFSSVQSSSIMESSSVVASSSATQSSSVINSSSIVDSSSSSASSLPSSMPSSLPSSLSSSLSSSLSSSMSSSMSSLFIIPPPYTTTRSSGSSIIDTEIVSFYSTTDSPGHTITGTTTTTLYESSIYSSSSSTIQESELSNTSRTTMTSNSSVSISSTSSRSSFSNTKSSTIVISQSASLPDSKTDIILSTSSNIGYSSRSLLSDLGTSISDSDIHHSVLHSTESYSSNESGTNPFTSIASLSNFIPESSSHTSTALGSENSVISSDILTTMSHPVATNSGDKPTTPKRSEQVSTTMTSSGPTPDTSSFDTDGMSAYSRPEFTTNSLEVNKSSTSQLGNNKQTFSNLQLESTRPHSENEVDNNTRLLQSIQQSSTYGTNNVNPLSPTGSISIPLTEDGQGDNNNWNSPATNDLCTQISFNLTATTITVTDRITITDSIHDISSEVITSYIYQTIVDQKTVTQTVDGKSLANKMSSIPKPSSRSLIQPQPPVAIELQEGAASTSRVSLVSLFISIILVLL
**Q.** B1 was tested. Which “glycan array binding signal (z-score)” value [1] did it give?
**A.** Its value is 0.048.

**Q.** What about the “glycan array binding signal (z-score)” value (GalNAc3S(b1-4)GlcNAc) of the same binder?
**A.** Its value is 3.17.

**Q.** What about the “glycan array binding signal (z-score)” value [2] of the same binder?
**A.** The value was -0.466.

**Q.** And the “glycan array binding signal (z-score)” value [3]?
**A.** The value was -0.59.

**Q.** And the “glycan array binding signal (z-score)” value [4]?
**A.** Its value is -1.54.

**Q.** What about the “glycan array binding signal (z-score)” value [5] of the same binder?
**A.** Its value is 2.04.

**Q.** And the “glycan array binding signal (z-score)” value [6]?
**A.** Its value is 0.914.

**Q.** And the “glycan array binding signal (z-score)” value (Man(a1-6)Man)?
**A.** Its value is 0.889.

**Q.** What about the “glycan array binding signal (z-score)” value (Man(b1-4)GlcNAc) of the same binder?
**A.** The value was 0.34.

**Q.** And the “glycan array binding signal (z-score)” value (Neu5Ac(a2-3)Gal)?
**A.** Its value is -1.36.

**Q.** And the “glycan array binding signal (z-score)” value [7]?
**A.** Its value is -0.398.

**Q.** What about the “glycan array binding signal (z-score)” value [8] of the same binder?
**A.** Its value is -0.714.

**Q.** And the “glycan array binding signal (z-score)” value [9]?
**A.** The value was 0.813.

**Q.** And the “glycan array binding signal (z-score)” value [10]?
**A.** Its value is -2.35.

**Q.** What about the “glycan array binding signal (z-score)” value [11] of the same binder?
**A.** The value was -0.108.

**Q.** And the “glycan array binding signal (z-score)” value [12]?
**A.** The value was -0.199.

**Q.** And the “glycan array binding signal (z-score)” value [13]?
**A.** The value was 0.591.

**Q.** What about the “glycan array binding signal (z-score)” value [14] of the same binder?
**A.** The value was 3.08.

**Q.** And the “glycan array binding signal (z-score)” value [15]?
**A.** Its value is 2.86.

**Q.** And the “glycan array binding signal (z-score)” value [16]?
**A.** Its value is 2.42.

**Q.** What about the “glycan array binding signal (z-score)” value [17] of the same binder?
**A.** The value was -1.76.

**Q.** And the “glycan array binding signal (z-score)” value [18]?
**A.** Its value is 1.87.

**Q.** What about the “glycan array binding signal (z-score)” value [19] of the same binder?
**A.** Its value is -0.226.

**Q.** And the “glycan array binding signal (z-score)” value (Neu5Gc(a2-6)GalNAc)?
**A.** The value was -0.186.

**Q.** And the “glycan array binding signal (z-score)” value [20]?
**A.** The value was 0.721.
